The text below walks through data of publication PMC7862700, “An all-to-all approach to the identification of sequence-specific readers for epigenetic DNA modifications on cytosine”.

Holding throughout (test): DAPPL (digital affinity profiling via proximity ligation, sequencing); 10 mM Tris-HCl pH 7.5, 50 mM NaCl, 1 mM DTT, 4% glycerol, room temperature, 30 min; GST-TFs on glutathione beads, 16-mer random dsDNA library, 0.1% formaldehyde crosslink after washing; high values mean tight binding
One experiment deals with T1, FLI1 (Homo sapiens, UniProt Q01543 1-452).
T1 sequence: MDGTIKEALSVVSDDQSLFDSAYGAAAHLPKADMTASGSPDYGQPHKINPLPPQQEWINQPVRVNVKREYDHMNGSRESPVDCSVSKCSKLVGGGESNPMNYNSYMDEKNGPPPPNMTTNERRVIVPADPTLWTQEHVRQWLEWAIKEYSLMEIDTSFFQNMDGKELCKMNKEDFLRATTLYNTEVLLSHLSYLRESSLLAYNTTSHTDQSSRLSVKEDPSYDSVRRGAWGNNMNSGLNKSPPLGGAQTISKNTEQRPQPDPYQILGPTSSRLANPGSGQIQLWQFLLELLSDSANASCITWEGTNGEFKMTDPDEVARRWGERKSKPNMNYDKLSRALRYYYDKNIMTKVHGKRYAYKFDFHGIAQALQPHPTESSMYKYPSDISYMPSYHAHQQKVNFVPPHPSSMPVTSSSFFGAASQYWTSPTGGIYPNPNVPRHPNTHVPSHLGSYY
The settings on record: protein: recombinant; tags: N-terminal GST; dsDNA, one strand shown. A digest of the protocol: (§1)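 Binding signal is given per hexamer as its read frequency for a factor divided by its frequency in the tag-only sample. GST-fused human transcription factors were expressed in yeast, captured on glutathione beads, barcoded with DNA and pooled with that sample, then incubated with 200 nmole of a 16-mer random double-stranded DNA library in Tris/NaCl/DTT/glycerol buffer for 30 min at room temperature. The pools were then washed, crosslinked, proximity-ligated, amplified by PCR and sequenced on an Illumina NextSeq500.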

In a further experiment the target is T2, ELK1 (Homo sapiens, UniProt P19419 1-428).
T2 sequence: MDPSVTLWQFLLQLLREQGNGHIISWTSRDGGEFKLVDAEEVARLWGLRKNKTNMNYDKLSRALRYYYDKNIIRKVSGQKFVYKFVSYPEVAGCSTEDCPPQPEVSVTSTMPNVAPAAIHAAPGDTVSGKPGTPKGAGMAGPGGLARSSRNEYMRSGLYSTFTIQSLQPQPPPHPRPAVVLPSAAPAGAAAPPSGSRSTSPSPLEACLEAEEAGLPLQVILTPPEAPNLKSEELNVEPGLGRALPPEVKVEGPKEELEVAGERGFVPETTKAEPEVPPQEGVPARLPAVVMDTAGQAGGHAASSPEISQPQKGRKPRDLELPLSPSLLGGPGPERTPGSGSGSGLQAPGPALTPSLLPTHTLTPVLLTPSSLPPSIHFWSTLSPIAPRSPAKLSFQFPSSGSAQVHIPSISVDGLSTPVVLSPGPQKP
The settings on record: protein: recombinant; tags: N-terminal GST; dsDNA, one strand shown. A digest of the protocol: as §1

A further experiment has as its target T3, GABPA (Homo sapiens, UniProt Q06546 1-454).
T3 sequence: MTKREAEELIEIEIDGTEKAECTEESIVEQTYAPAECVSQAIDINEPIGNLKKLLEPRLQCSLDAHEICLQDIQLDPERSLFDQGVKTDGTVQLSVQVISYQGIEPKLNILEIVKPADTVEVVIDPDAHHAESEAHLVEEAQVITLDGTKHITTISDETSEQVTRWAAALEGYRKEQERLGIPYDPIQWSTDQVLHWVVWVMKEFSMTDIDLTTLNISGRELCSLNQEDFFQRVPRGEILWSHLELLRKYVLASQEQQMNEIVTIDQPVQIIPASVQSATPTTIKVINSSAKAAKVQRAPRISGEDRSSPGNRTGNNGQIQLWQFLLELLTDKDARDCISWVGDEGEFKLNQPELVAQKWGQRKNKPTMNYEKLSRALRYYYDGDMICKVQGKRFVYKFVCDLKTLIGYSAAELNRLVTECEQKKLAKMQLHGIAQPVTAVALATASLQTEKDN
The settings on record: protein: recombinant; tags: N-terminal GST; dsDNA, one strand shown. A digest of the protocol: as §1

The next experiment concerns the target T4, ERG (Homo sapiens, UniProt P11308 1-479).
T4 sequence: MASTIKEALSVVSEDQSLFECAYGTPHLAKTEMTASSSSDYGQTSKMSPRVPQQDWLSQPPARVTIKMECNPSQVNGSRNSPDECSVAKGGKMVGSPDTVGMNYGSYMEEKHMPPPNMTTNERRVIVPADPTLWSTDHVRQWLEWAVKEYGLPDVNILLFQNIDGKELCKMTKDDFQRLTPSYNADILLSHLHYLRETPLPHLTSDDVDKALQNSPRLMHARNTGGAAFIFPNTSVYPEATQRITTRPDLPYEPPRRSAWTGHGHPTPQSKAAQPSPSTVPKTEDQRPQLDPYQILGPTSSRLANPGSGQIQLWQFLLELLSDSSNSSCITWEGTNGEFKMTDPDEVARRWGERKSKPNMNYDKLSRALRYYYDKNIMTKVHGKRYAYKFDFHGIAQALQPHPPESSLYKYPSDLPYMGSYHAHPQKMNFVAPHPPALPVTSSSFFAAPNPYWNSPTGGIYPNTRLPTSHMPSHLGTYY
To be noted: protein: recombinant; tags: N-terminal GST; dsDNA, one strand shown. A digest of the protocol: as §1

Another experiment deals with ELF1 (Homo sapiens, UniProt P32519 1-619). The settings on record: protein: recombinant; tags: N-terminal GST; dsDNA, one strand shown. A digest of the protocol:
as §1

The next experiment concerns the target T5, EHF (Homo sapiens, UniProt Q9NZC4 1-300).
T5 sequence: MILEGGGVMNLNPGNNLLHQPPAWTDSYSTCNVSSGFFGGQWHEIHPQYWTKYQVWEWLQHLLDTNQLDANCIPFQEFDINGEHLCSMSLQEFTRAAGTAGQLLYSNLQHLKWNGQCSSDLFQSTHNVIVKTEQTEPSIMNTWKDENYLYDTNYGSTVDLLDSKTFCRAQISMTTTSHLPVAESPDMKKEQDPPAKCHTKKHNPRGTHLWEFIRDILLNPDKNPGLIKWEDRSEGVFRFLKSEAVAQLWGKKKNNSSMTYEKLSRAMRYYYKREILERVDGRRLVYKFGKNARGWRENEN
The settings on record: protein: recombinant; tags: N-terminal GST; dsDNA, one strand shown. A digest of the protocol:
as §1

A further experiment deals with SPI1 (Homo sapiens, UniProt P17947 1-270). To be noted: protein: recombinant; tags: N-terminal GST; dsDNA, one strand shown. A digest of the protocol: as §1
The target in the next experiment is SPIB (Homo sapiens, UniProt Q01892 1-262). The settings on record: protein: recombinant; tags: N-terminal GST; dsDNA, one strand shown. A digest of the protocol:
as §1

A further experiment deals with T6, ELK3 (Homo sapiens, UniProt P41970 1-407).
T6 sequence: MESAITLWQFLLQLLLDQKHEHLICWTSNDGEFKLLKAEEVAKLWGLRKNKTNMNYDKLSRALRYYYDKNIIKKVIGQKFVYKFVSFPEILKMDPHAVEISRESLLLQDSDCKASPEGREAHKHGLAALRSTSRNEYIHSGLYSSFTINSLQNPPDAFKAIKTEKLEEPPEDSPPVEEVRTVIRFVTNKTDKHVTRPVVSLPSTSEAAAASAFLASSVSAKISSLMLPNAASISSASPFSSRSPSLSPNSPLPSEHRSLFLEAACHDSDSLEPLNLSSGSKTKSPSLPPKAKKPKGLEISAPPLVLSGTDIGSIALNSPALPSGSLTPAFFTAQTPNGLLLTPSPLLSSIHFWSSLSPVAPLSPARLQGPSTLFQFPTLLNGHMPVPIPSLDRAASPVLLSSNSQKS
To be noted: protein: recombinant; tags: N-terminal GST; dsDNA, one strand shown. A digest of the protocol: as §1

For the next experiment, the target named is T7, FEV (Homo sapiens, UniProt Q99581 1-238).
T7 sequence: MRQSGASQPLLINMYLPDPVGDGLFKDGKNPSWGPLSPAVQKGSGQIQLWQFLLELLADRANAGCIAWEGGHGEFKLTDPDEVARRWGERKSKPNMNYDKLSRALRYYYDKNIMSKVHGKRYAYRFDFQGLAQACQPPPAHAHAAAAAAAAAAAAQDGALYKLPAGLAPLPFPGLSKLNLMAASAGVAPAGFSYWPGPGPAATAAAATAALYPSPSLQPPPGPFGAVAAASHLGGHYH
The settings on record: protein: recombinant; tags: N-terminal GST; dsDNA, one strand shown. A digest of the protocol: as §1

A further experiment has as its target ETV5 (Homo sapiens, UniProt P41161 1-510). The settings on record: protein: recombinant; tags: N-terminal GST; dsDNA, one strand shown. A digest of the protocol:
as §1

A further experiment deals with HSF1 (Homo sapiens, UniProt Q00613 1-529). To be noted: protein: recombinant; tags: N-terminal GST; chain copies: 3; dsDNA, one strand shown. A digest of the protocol: as §1
A further experiment addresses T8, SPIC (Homo sapiens, UniProt Q8N5J4 1-248).
T8 sequence: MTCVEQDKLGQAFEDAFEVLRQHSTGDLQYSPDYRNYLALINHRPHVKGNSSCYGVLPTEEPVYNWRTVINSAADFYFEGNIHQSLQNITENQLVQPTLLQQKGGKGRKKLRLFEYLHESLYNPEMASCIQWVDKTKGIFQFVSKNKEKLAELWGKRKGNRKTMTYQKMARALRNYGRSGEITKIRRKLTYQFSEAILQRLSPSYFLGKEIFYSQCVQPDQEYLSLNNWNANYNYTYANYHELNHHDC
To be noted: protein: recombinant; tags: N-terminal GST; dsDNA, one strand shown. A digest of the protocol: as §1

Another experiment deals with ELF4 (Homo sapiens, UniProt Q99607 1-663). To be noted: protein: recombinant; tags: N-terminal GST; dsDNA, one strand shown. A digest of the protocol: as §1
The next experiment concerns the target T9, ELK4 (Homo sapiens, UniProt P28324-2 1-405).
T9 sequence: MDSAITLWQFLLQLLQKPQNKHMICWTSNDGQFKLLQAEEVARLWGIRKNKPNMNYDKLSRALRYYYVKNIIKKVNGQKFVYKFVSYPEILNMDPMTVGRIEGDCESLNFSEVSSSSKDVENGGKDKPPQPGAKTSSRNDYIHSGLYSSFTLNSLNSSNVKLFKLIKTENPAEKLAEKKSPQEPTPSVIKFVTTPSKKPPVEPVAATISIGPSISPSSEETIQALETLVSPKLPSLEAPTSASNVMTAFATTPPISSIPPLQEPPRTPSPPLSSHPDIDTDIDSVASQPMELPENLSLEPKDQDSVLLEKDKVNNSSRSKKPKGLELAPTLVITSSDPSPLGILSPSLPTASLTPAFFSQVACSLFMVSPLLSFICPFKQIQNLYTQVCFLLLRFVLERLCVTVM
The settings on record: protein: recombinant; tags: N-terminal GST; dsDNA, one strand shown. A digest of the protocol:
as §1

A further experiment concerns the target T10, ETV2 (Homo sapiens, UniProt O00321 1-342).
T10 sequence: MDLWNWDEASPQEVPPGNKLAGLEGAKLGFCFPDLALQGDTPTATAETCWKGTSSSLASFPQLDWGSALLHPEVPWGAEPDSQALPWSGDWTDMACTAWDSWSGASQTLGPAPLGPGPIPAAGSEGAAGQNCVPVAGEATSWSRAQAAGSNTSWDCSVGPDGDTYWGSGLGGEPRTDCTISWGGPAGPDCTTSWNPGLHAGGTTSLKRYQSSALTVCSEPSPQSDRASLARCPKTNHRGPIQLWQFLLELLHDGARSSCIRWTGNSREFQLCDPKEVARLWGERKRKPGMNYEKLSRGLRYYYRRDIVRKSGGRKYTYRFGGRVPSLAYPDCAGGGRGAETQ
To be noted: protein: recombinant; tags: N-terminal GST; dsDNA, one strand shown. A digest of the protocol: as §1

For a further experiment, the target named is T11, ELF3 (Homo sapiens, UniProt P78545 1-371).
T11 sequence: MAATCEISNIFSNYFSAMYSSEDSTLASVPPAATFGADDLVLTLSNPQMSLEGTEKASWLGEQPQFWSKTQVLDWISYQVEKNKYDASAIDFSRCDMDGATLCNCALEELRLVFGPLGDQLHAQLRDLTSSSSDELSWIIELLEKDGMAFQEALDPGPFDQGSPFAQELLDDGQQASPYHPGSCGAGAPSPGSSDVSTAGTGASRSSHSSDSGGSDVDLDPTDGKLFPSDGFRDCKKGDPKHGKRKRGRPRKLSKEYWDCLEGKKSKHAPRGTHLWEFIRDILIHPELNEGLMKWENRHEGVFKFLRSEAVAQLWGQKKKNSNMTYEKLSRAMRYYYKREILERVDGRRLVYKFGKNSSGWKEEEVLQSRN
The settings on record: protein: recombinant; tags: N-terminal GST; dsDNA, one strand shown. A digest of the protocol: as §1

Another experiment has as its target CRX (Homo sapiens, UniProt O43186 1-299). To be noted: protein: recombinant; tags: N-terminal GST; dsDNA, one strand shown. A digest of the protocol: as §1
The next experiment has as its target ETV1 (Homo sapiens, UniProt P50549 1-477). To be noted: protein: recombinant; tags: N-terminal GST; dsDNA, one strand shown. A digest of the protocol: as §1

Chain of ELF1 (P32519 whole entry): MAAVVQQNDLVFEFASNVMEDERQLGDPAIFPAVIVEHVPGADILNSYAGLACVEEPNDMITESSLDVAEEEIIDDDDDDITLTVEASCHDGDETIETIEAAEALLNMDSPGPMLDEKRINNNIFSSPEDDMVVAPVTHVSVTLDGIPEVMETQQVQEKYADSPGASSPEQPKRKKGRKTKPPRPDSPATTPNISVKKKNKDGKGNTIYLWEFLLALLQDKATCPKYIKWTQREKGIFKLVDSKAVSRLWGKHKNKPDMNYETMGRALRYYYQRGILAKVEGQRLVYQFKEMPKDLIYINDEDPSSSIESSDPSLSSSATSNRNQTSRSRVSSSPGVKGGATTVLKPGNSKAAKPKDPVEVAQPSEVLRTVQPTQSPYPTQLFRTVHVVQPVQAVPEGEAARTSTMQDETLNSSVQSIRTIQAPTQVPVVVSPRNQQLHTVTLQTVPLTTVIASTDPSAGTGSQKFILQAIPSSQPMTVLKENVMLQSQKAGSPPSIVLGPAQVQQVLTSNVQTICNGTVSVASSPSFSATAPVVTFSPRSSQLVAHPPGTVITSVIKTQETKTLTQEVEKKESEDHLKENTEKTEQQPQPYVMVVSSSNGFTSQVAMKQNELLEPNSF
Chain of ETV1 (P50549 whole entry): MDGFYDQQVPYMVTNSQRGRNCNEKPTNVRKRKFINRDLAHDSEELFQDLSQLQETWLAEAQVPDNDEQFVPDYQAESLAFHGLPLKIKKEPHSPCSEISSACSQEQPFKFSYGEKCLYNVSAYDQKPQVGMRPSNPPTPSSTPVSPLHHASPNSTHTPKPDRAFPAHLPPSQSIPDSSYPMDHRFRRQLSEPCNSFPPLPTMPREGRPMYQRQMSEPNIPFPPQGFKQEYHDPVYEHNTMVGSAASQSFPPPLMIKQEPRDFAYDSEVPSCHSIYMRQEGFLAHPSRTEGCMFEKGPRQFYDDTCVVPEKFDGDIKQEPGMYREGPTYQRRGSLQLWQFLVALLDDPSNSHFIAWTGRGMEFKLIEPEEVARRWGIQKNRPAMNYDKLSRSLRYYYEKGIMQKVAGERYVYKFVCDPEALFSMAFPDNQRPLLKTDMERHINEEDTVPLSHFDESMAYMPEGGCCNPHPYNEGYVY
Chain of ETV5 (P41161 whole entry): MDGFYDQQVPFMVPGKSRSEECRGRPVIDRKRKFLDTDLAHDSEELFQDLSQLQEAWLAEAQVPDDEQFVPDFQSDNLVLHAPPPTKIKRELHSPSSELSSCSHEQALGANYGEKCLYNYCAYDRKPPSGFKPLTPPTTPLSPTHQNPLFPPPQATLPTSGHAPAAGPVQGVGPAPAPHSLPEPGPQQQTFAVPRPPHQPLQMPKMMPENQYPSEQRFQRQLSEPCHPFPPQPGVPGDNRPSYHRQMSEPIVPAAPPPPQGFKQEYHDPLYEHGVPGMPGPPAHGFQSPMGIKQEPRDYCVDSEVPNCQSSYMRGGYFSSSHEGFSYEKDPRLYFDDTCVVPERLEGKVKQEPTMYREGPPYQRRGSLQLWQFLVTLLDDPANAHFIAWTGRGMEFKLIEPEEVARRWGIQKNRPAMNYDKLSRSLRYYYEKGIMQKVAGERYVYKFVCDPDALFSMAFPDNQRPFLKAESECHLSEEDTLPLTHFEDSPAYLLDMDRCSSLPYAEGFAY
Chain of HSF1 (Q00613 whole entry): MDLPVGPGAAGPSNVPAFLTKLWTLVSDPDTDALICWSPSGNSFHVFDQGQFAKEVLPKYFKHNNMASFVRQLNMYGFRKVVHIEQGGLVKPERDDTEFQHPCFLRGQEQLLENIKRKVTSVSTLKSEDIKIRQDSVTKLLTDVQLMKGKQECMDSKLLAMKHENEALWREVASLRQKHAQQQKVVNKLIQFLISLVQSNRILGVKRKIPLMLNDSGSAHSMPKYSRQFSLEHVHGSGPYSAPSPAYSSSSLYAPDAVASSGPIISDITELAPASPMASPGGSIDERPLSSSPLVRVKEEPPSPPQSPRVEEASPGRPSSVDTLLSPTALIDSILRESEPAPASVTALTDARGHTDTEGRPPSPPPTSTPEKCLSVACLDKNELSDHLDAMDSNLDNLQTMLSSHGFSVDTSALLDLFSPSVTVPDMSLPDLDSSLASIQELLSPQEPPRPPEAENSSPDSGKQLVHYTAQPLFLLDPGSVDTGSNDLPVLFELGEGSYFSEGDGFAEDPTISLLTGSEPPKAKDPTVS
Chain of CRX (O43186 whole entry): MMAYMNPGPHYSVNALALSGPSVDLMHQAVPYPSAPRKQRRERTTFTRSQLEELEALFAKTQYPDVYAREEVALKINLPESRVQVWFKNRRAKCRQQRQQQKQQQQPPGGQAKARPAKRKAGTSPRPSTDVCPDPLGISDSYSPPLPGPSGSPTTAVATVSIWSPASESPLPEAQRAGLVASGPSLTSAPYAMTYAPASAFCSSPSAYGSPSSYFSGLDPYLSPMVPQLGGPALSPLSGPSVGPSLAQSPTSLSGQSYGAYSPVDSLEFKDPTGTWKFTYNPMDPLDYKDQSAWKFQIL
Chain of SPIB (Q01892 whole entry): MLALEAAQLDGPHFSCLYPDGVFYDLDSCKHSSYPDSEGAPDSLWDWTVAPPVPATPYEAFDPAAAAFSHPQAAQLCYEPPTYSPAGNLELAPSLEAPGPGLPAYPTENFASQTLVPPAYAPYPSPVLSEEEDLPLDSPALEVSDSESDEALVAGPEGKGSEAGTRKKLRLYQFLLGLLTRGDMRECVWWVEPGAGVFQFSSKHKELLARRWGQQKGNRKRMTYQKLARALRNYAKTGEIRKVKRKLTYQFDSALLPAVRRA
Chain of ELF4 (Q99607 whole entry): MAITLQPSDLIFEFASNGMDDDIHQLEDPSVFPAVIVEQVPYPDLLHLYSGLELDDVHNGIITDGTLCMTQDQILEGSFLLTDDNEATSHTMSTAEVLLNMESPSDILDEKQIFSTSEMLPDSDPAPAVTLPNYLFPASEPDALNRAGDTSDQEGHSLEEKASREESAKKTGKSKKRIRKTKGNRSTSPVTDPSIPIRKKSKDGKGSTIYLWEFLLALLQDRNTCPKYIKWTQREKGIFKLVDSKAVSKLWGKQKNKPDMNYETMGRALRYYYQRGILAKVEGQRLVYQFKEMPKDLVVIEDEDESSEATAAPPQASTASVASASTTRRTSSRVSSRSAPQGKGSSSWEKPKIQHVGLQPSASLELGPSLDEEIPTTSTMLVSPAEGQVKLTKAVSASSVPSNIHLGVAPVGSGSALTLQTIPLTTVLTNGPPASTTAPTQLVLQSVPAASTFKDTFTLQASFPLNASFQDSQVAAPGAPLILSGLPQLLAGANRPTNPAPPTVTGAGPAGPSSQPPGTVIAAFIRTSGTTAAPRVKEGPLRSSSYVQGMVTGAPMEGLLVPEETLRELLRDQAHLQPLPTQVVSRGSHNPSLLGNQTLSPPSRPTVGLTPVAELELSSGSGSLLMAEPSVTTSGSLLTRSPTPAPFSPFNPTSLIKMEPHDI

Take TACTCG: the binding signal is 1.33 fold enrichment (6-mer frequency, TF over GST control) in the experiment with FLI1; 1.29 fold enrichment (6-mer frequency, TF over GST control) with ELK1; 1.34 fold enrichment (6-mer frequency, TF over GST control) with GABPA; 1.14 fold enrichment (6-mer frequency, TF over GST control) in the experiment with ERG; 1.34 fold enrichment (6-mer frequency, TF over GST control) in the experiment with ELF1; 1.16 fold enrichment (6-mer frequency, TF over GST control) with EHF. Also, the binding signal with SPI1 was 1.22 fold enrichment (6-mer frequency, TF over GST control); with SPIB it was 1.18 fold enrichment (6-mer frequency, TF over GST control); with ELK3, 1.22 fold enrichment (6-mer frequency, TF over GST control); in the experiment with FEV it was 1.23 fold enrichment (6-mer frequency, TF over GST control); in the experiment with ETV5, 1.28 fold enrichment (6-mer frequency, TF over GST control); with HSF1 it was 1.72 fold enrichment (6-mer frequency, TF over GST control). For the same sequence, the binding signal with SPIC was 1.25 fold enrichment (6-mer frequency, TF over GST control); in the experiment with ELF4 it was 1.22 fold enrichment (6-mer frequency, TF over GST control); with ELK4, 1.3 fold enrichment (6-mer frequency, TF over GST control); with ETV2 it was 1.19 fold enrichment (6-mer frequency, TF over GST control); with ELF3, 1.29 fold enrichment (6-mer frequency, TF over GST control); with CRX, 1.38 fold enrichment (6-mer frequency, TF over GST control). The binding signal in the experiment with ETV1 was 1.26 fold enrichment (6-mer frequency, TF over GST control).
